Test results: publication PMC5540273 (PLoS ONE, 2017)

What was measured:
Conditions in all cases: concentration: 1 μM, replicates: in singlicate; n = 1
[1] = tested on: CAMK1
[2] = tested on: CAMK2A
[3] = tested on: CAMK2B
[4] = tested on: CAMK2D
[5] = tested on: CAMK2G
[6] = tested on: CAMK4
[7] = tested on: CAMKK1
[8] = tested on: CAMKK2
[9] = tested on: CASK
[10] = tested on: T1, CDC2L1
T1 construct: gene CDK11B

[11] = tested on: CDC2L2
[12] = tested on: T2, CDC2L5
T2 construct: gene CDK13

[13] = tested on: T3, CDK11
T3 construct: gene CDK19

[14] = tested on: CDK2
[15] = tested on: CDK3
[16] = tested on: CDK4-cyclinD1
[17] = tested on: CDK4-cyclinD3
[18] = tested on: CDK4
[19] = tested on: CDK5
[20] = tested on: CDK7
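Note: KINOMEscan kinase panel screen.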

SMILES | %Inh [1] | %Inh [2] | %Inh [3] | %Inh [4] | %Inh [5] | %Inh [6] | %Inh [7] | %Inh [8] | %Inh [9] | %Inh [10] | %Inh [11] | %Inh [12] | %Inh [13] | %Inh [14] | %Inh [15] | %Inh [16] | %Inh [17] | %Inh [18] | %Inh [19] | %Inh [20]
O=C(Nc1cccc(Oc2ccc3nc(NC(=O)C4CC4)cn3n2)c1)c1ccccc1C(F)(F)F | 7% | 100% | 100% | 1% | 0% | 0% | 1% | 0% | 6% | 0% | 14% | 25% | 1% | 0% | 21% | 24% | 0% | 0% | 0% | 0%
CN(C)Cc1ccc(-c2ccc3c(Nc4ccc(Oc5ccccn5)cc4)ccnc3c2)o1 [GW567148] | 27% | 0% | 0% | 0% | 15% | 0% | 0% | 0% | 0% | 0% | 0% | 0% | 0% | 0% | 0% | 0% | 0% | 25% | 0% | 62%
COc1cccc(C(=O)Nc2cccc(Oc3ccc4nc(NC(=O)C5CC5)cn4n3)c2)c1 | 16% | 11% | 18% | 15% | 0% | 8% | 6% | 0% | 3% | 0% | 17% | 2% | 8% | 0% | 0% | 1% | 0% | 0% | 0% | 0%
CN(c1ccc(NC(=O)Nc2cc(C(F)(F)F)ccc2F)cc1)c1ccnc(Nc2ccc(S(N)(=O)=O)cc2)n1 [GW809893] | 48% | 0% | 4% | 1% | 9% | 0% | 16% | 15% | 35% | 88% | 94% | 83% | 98.8% | 99.7% | 99% | 14% | 5% | 0% | 97.1% | 95.3%
O=C(Nc1ccccc1F)NC1CCN(c2ccnc(Nc3ccc(F)cc3)n2)CC1 [GSK1379800] | 0% | 0% | 0% | 3% | 15% | 0% | 0% | 3% | 0% | 0% | 34% | 0% | 9% | 0% | 0% | 2% | 0% | 28% | 0% | 0%
Cl.NC(=O)c1cccc(Nc2nccc(Nc3ccc(Oc4c(Cl)cccc4Cl)c(Cl)c3)n2)c1 [GW659009] | 14% | 0% | 0% | 0% | 0% | 0% | 0% | 0% | 50% | 0% | 2% | 0% | 88% | 0% | 0% | 0% | 0% | 1% | 0% | 0%
CC(C)(C)c1ccc2nccc(Nc3cccc(O)c3)c2c1 [GW856795] | 0% | 0% | 0% | 0% | 0% | 0% | 2% | 0% | 0% | 0% | 0% | 36% | 17% | 0% | 0% | 55% | 0% | 32% | 0% | 1%
COc1ccc(CNC(=O)NC2CCN(c3ccnc(Nc4ccc(F)cc4)n3)CC2)cc1 [GSK1379788] | 10% | 0% | 0% | 8% | 16% | 0% | 2% | 16% | 0% | 0% | 10% | 0% | 3% | 0% | 3% | 0% | 0% | 20% | 0% | 0%
COc1cc(Nc2nccc(N3CCC(NC(=O)c4cc5ccccc5s4)C3)n2)cc(OC)c1OC (stereo not shown) [GSK1379760] | 17% | 0% | 1% | 0% | 29% | 0% | 12% | 0% | 12% | 0% | 5% | 0% | 19% | 0% | 11% | 41% | 0% | 14% | 0% | 16%
Fc1ccc(-c2ncn(C3CCNCC3)c2-c2ccnc(Oc3ccc(-c4ccccc4)cc3)n2)cc1 [SB-245391] | 30% | 20% | 0% | 14% | 17% | 0% | 22% | 20% | 7% | 11% | 9% | 43% | 22% | 19% | 26% | 0% | 34% | 15% | 0% | 41%
O=C(NC1CCN(c2ccnc(Nc3ccc(F)cc3)n2)C1)c1cc2ccccc2s1 (stereo not shown) [GSK1379716] | 26% | 0% | 0% | 7% | 23% | 13% | 10% | 17% | 22% | 0% | 14% | 0% | 36% | 0% | 18% | 14% | 0% | 0% | 7% | 0%
COc1cccc(NC(=O)NC2CCN(c3ccnc(Nc4cc(OC)c(OC)c(OC)c4)n3)C2)c1 (stereo not shown) [GSK1379763] | 26% | 0% | 0% | 13% | 38% | 0% | 40% | 36% | 15% | 1% | 10% | 0% | 5% | 0% | 21% | 0% | 0% | 0% | 0% | 0%
O=c1[nH]cc(-c2ccc(N3CCOCC3)cc2)c2sc(-c3cn[nH]c3)cc12 [GSK2276055] | 31% | 2% | 2% | 18% | 25% | 0% | 29% | 22% | 15% | 4% | 12% | 0% | 0% | 0% | 6% | 0% | 21% | 0% | 0% | 2%
C[C@@H](Oc1cc(-n2cnc3cc(-c4ccnc(NCCS(C)(=O)=O)c4)ccc32)sc1C(N)=O)c1ccccc1Cl [GSK907232] | 15% | 0% | 0% | 5% | 33% | 0% | 21% | 80% | 57% | 0% | 5% | 0% | 20% | 13% | 16% | 0% | 0% | 0% | 0% | 0%
O=C(O)C(F)(F)F.O=C(O)C(F)(F)F.O=c1[nH]ccc2nc(N[C@@H]3CCCNC3)nc(Nc3ccc(S(=O)(=O)N4CCOCC4)cc3)c12 [GSK2177277] | 88% | 100% | 99.9% | 54% | 54% | 95.6% | 94.2% | 57% | 2% | 0% | 17% | 0% | 0% | 88% | 88% | 98.1% | 99.8% | 62% | 90.8% | 99.6%
CCc1ccc(-c2ccc3c(c2)-c2c(cnn2C)S(=O)(=O)N3C)cc1 | 2% | 0% | 4% | 0% | 13% | 0% | 13% | 12% | 3% | 0% | 0% | 20% | 7% | 0% | 0% | 3% | 3% | 0% | 0% | 6%
Cl.c1ccc(-c2ccc3c(Nc4ccc5[nH]ncc5c4)ccnc3c2)nc1 [GW440137] | 11% | 0% | 0% | 12% | 16% | 0% | 0% | 19% | 13% | 0% | 16% | 0% | 3% | 0% | 0% | 0% | 29% | 0% | 0% | 8%
COc1ccc(Nc2nccc(NCCNC(=O)c3cc4ccccc4s3)n2)cc1 [GSK1379896] | 4% | 0% | 0% | 0% | 16% | 0% | 0% | 0% | 5% | 0% | 1% | 0% | 10% | 0% | 5% | 0% | 0% | 13% | 0% | 0%
Clc1ccc(-c2nn3ncccc3c2-c2ccnc(Nc3ccc4c(c3)OCCO4)n2)cc1 [GW829116] | 0% | 0% | 0% | 0% | 0% | 3% | 0% | 0% | 15% | 0% | 0% | 0% | 0% | 0% | 0% | 0% | 0% | 0% | 7% | 0%
Cl.Cl.NCC(C(=O)Nc1cc(Br)c(-c2ccnc3[nH]ccc23)s1)c1ccccc1 (stereo not shown) [GSK1269851] | 0% | 100% | 100% | 8% | 12% | 0% | 8% | 0% | 25% | 1% | 4% | 0% | 17% | 0% | 5% | 0% | 2% | 15% | 0% | 24%
